Source: PubChem BioAssay AID1159580 (chemical genetic matrix, 2015)
Values joined by “and” are separate entries in the source; they are usually repeats but may differ in a detail not shown here. Equal values may be shown once. In all, about 5,500 compounds went through this assay and about 2,000 (36%) were called active. Inconclusive results (about 18%) are left out. No stated cut-off is given here; in the data, active means normalized growth mostly below about 0.91 (no sharp cut-off); inconclusive means no clear call, values can overlap the other calls; inactive means mostly above about 0.92. This is one part of the list.

Assay: chemical genetic growth profiling, strain panel (AID 1159580);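 further: tested at 20 µM; growth read once vehicle control cultures reached saturation at 30 °C; 1 = growth at the plate median or of vehicle wells; lower values mean less growth of the strain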
Conditions: S. cerevisiae deletion strains, growth OD

Measured: normalized growth

CC(=O)S[C@@H]1CC2=CC(=O)CC[C@]2(C)[C@H]2CC[C@@]3(C)[C@@H](CC[C@@]34CCC(=O)O4)C12 (some centres undefined)
inactive: locus YAL013W, strain DEP1, hits give low values 1 | locus YAL021C, strain ccr4, hits give low values 1.01 | locus YAL026C, strain drs2, hits give low values 1.01 | locus YAL030W, strain snc1, hits give low values 1.01 | locus YBL061C, strain skt5, hits give low values 1.02 | locus YBR009C, strain hhf1, hits give low values 0.98 | locus YBR021W, strain FUR4, hits give low values 0.992 | locus YBR023C, strain chs3, hits give low values 1.01 | locus YBR171W, strain sec66, hits give low values 1.03 | locus YBR229C, strain ROT2, hits give low values 0.997 | locus YBR231C, strain swc5, hits give low values 1.04 | locus YBR279W, strain paf1, hits give low values 1.01 | locus YCL011C, strain gbp2, hits give low values 0.984 | locus YCL016C, strain dcc1, hits give low values 0.993 | locus YCL029C, strain bik1, hits give low values 1.03 | locus YCL061C, strain MRC1, hits give low values 1.04 | locus YCL069W, strain vba3, hits give low values 1.01 | locus YCR088W, strain abp1, hits give low values 1.01 | locus YDL005C, strain med2, hits give low values 1.01 | locus YDL035C, strain GPR1, hits give low values 1.01 | locus YDL040C, strain nat1, hits give low values 1.01 | locus YDL074C, strain BRE1, hits give low values 1.01 | locus YDL101C, strain DUN1, hits give low values 1.01 | locus YDL134C, strain PPH21, hits give low values 1.01 | locus YDL185W, strain tfp1, hits give low values 1.01 | locus YDL192W, strain arf1, hits give low values 1.03 | locus YDR001C, strain nth1, hits give low values 1 | locus YDR069C, strain doa4, hits give low values 1.03 | locus YDR101C, strain arx1, hits give low values 1.03 | locus YDR137W, strain rgp1, hits give low values 1 | locus YDR150W, strain NUM1, hits give low values 1 | locus YDR159W, strain sac3, hits give low values 0.972 | locus YDR162C, strain NBP2, hits give low values 1 | locus YDR195W, strain ref2 1.05 | locus YDR297W, strain sur2, hits give low values 1.02 | locus YDR318W, strain mcm21, hits give low values 1.02 | locus YDR334W, strain swr1, hits give low values 1 | locus YDR335W, strain msn5, hits give low values 1.02 | locus YDR388W, hits give low values 1.03 | locus YDR392W, strain spt3, hits give low values 0.951 | locus YDR502C, strain sam2, hits give low values 1.02 | locus YEL003W, strain gim4, hits give low values 1.01 | locus YEL037C, strain rad23, hits give low values 1.01 | locus YEL061C, strain CIN8 (second series), hits give low values 1.01 | locus YEL061C, strain CIN8, hits give low values 0.963 | locus YER015W, strain faa2, hits give low values 1.02 | locus YER016W, strain bim1, hits give low values 1 | locus YER110C, hits give low values 1.03 | locus YER111C, strain swi4, hits give low values 1.01 | locus YER155C, strain BEM2 (second series), hits give low values 1.07 | locus YER155C, strain BEM2, hits give low values 1.01 | locus YER167W, strain BCK2, hits give low values 1.01 | locus YFR010W, strain ubp6, hits give low values 1.02 | locus YGL078C, strain dbp3, hits give low values 1.03 | locus YGL086W, strain mad1, hits give low values 0.998 | locus YGL167C, strain pmr1, hits give low values 1.03 | locus YGL173C, strain kem1, hits give low values 1.02 | locus YGL227W, strain vid30, hits give low values 0.997 | locus YGL240W, strain doc1, hits give low values 1.05 | locus YGL248W, strain PDE1, hits give low values 1.01 | locus YGL253W, strain hxk2, hits give low values 0.97 | locus YGR078C, strain PAC10, hits give low values 0.984 | locus YGR135W, strain pre9, hits give low values 1.02 | locus YGR252W, strain gcn5, hits give low values 1 | locus YHR013C, strain ard1, hits give low values 1.01 | locus YHR027C, strain rpn1, hits give low values 1.01 | locus YHR030C, strain SLT2, hits give low values 0.996 and 1.06 | locus YHR079C, strain IRE1 (second series), hits give low values 1.03 | locus YHR079C, strain IRE1, hits give low values 1.08 | locus YHR094C, strain hxt1, hits give low values 1.03 | locus YHR129C, strain ARP1, hits give low values 1 | locus YHR142W, strain chs7, hits give low values 1 | locus YHR200W, strain rpn10, hits give low values 1.02 | locus YIL066C, strain RNR3, hits give low values 1 | locus YIL073C, strain SPO22, hits give low values 1.05 | locus YIL125W, strain kgd1, hits give low values 1.02 | locus YIR030C, strain dcg1, hits give low values 1.02 | locus YJL092W, strain hpr5, hits give low values 1.01 | locus YJL095W, strain BCK1 (second series), hits give low values 0.996 | locus YJL095W, strain BCK1, hits give low values 1 and 1.02 | locus YJL115W, strain asf1, hits give low values 1.02 | locus YJL129C, strain trk1, hits give low values 1.02 | locus YJL134W, strain LCB3, hits give low values 1 | locus YJL154C, strain vps35, hits give low values 1.02 | locus YJL164C, strain tpk1, hits give low values 0.983 | locus YJL166W, strain qcr8, hits give low values 1.04 | locus YJL168C, strain set2, hits give low values 1.02 | locus YJL187C, strain SWE1 (second series), hits give low values 1 | locus YJL187C, strain SWE1, hits give low values 1.02
